In the library only some 0.31% were active in any assay of this set; here they are far more common.
TRPML1 blocker: blocks the human TRPML1 channel | activity change, negative = inhibition, % (no concentration beside the values) | hit rate 0.02% among 390,000 | Q9GZU1 | AID 624415 | TRPML1-inducible cells, Ca2+ dye fluorescence, FDSS; hits give low values; inhibition of EC80 agonist-evoked calcium signal; in the data active = activity change below about -50%; inconclusive = between about -30% and that limit;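 also: stimulus is agonist 54-4 at its EC80 concentration; % is scaled to controls: 0 for no effect and ±100 for the full control effect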
Target sequence (Q9GZU1 whole entry, looked up): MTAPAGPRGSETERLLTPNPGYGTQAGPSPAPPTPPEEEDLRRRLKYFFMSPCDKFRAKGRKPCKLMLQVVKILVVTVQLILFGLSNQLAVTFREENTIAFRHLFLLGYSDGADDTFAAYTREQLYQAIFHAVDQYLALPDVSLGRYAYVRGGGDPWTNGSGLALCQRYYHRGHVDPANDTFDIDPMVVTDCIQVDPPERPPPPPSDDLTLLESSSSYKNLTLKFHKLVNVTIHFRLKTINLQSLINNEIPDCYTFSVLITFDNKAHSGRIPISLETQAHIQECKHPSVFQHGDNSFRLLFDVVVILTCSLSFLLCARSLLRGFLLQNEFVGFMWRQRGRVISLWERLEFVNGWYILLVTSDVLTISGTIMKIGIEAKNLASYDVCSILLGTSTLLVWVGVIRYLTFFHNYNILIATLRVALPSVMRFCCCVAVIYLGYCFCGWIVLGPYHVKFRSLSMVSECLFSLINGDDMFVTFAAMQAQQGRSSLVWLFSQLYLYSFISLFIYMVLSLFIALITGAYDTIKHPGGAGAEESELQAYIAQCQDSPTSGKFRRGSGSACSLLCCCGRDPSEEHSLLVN
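Calcium fluorescence in TRPML1-DL cells induced overnight with Tet: a 110 s read after compound pin addition, then a 110 s antagonist read after challenge with 54-4 at 4 uM final (EC80).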
TRPV1 potentiator: human TRPV1 potentiation; potentiation, % at 8.33 µM; Q8NER1; TRPV1-expressing cells, Fluo-8 calcium influx, capsaicin EC20 potentiation; hit rate 0.02% among 320,000; in the data active = potentiation above about 80%; inconclusive = between about 30% and that limit; also: 0% is about no effect
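TRPV1-expressing cells were cultured overnight at 35.5C and loaded with Fluo-8 calcium dye for 40 to 90 min at room temperature. After a 10 s baseline, compound was added and calcium influx was read kinetically for 3 min (ex 480/em 520 nm).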
TRPV1 ag: activates the human vanilloid receptor TRPV1; Q8NER1; TRPV1-expressing cells, Fluo-8 calcium influx, agonist mode; activation, % at 8.33 µM; hit rate 0.19% among 320,000; in the data active = activation above about 80%; inconclusive = between about 30% and that limit; also: 0% is about no effect
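Fluo-8 calcium influx in TRPV1-expressing cells, kinetic read (ex 480/em 520 nm). Compound added and read 3 min for agonist activity, followed by capsaicin at EC20 final and 2 min further read for enhancement.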
TRPML1 agonist: human mucolipin-1 channel agonism. AID 624414. TRPML1-expressing cells, Ca2+ dye fluorescence, FDSS. Q9GZU1. hit rate 0.12% among 410,000. activation, % (test concentration not listed); in the data active = activation above about 50%; inconclusive = mostly about 30% to 49%; also: 0% is about no effect
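Kinetic FDSS Ca2+ read in Tet-induced TRPML1-DL cells (ABD Ca8 dye plus quencher, 45-90 min RT loading): baseline, then compound, then 110 s agonist window; EC80 agonist 54-4 at 4uM final added afterwards for a 110 s antagonist window.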
* marks the source's active call; other numbers are inactive results; u = inconclusive; x = no result given; ! = not confirmed by another sample.

SMILES	TRPML1 blocker	TRPV1 potentiator	TRPV1 ag	TRPML1 agonist
O=C(CN1CCN(CC(=O)Nc2ccccc2Cl)CC1)NCC1(N2CCCCC2)CCCCC1	-12	16	0	1
O=C(/C=C/c1ccc(Cl)cc1)NCc1ccncc1	3	-7	82*	1
COc1ccc(NC(=S)NC(C)C(c2ccccc2)N2CCOCC2)cc1 (configuration not stated)	20	5	-4	2
COc1cc(/C=C/C(=O)CC(=O)/C=C/c2ccc(O)c(OC)c2)ccc1O	1	7	u	55*!
CCc1ccc(NC(=O)c2ccc(S(=O)(=O)NCc3cccnc3)cc2)cc1	-4	-31	87*	1
O=C(Nc1cccc(C(=O)Nc2cccc(Br)c2)c1)c1ccccc1	2	-7	15	0
COc1cc(/C=C/C(=O)/C=C(O)/C=C/c2ccc(O)c(OC)c2)ccc1O	2	5	u	u
C[C@H](CO)N1C[C@H](C)[C@@H](CN(C)S(=O)(=O)c2cccc(F)c2)OCc2cnnn2CCCC1=O	0	x	x	0
CN(C)c1ccc(/C=C/c2ccnc3ccc(Cl)cc23)cc1	x	x	x	5
Nc1cc(=O)[nH]c(=O)n1-c1ccc(Cl)cc1	-77*	16	-4	-1
CC(NC(=S)Nc1ccccc1Cl)C(c1ccccc1)N1CCOCC1 (configuration not stated)	-7	-10	22	80*
CC(C)(C)c1ccc(/C=C/C(=O)N2CCCCC2)cc1	-9	-20	94*	1
Cc1ccc2nc(NC(=O)CS(=O)(=O)Cc3ccccc3)sc2c1	-11	0	85*	1
COc1ccc(NC(=O)C(c2ccccc2)c2ccccc2)c(OC)c1	-2	x	x	0
CCOc1ccc(S(=O)(=O)N2CCN(c3cc(Cl)ccc3Cl)CC2)c2ccccc12	-2	x	x	2
COc1cc2c(c(OC)c1)C(c1cccc(F)c1F)CC(=O)N2 (configuration not stated)	-13	x	x	57*
COc1ccc2c(CNCCc3ccc(SC)cc3)c(C(=O)O)n(Cc3ccc(F)cc3)c2c1	-9	x	x	3
O=C(Nc1ccc(C(F)(F)F)cc1)c1ccccc1	32	14	82*	-1
Nc1ccc2nc3c(=O)n(CCc4ccccc4)c(=O)[nH]c3nc2c1	-28	-15	107*	75*
CCCN1C(=O)/C(=C/c2ccc(N3CCCC3)c(C)c2)NC1=S	-4	x	x	67*
O=C(Nc1ccncc1)C1CCN(S(=O)(=O)c2ccccc2C(F)(F)F)CC1	1	-5	83*	0
CCOc1ccccc1CNCc1cccn1-c1nnc(N2CCN(c3ccccc3)CC2)s1	11	x	x	-1
CC(=O)c1ccc(C(=O)Nc2ccc3c(c2)C(=O)NC3=O)cc1	-10	u	9	-1
CCCCc1nn2c(=O)cc(COC(=O)c3cccc(NC(=O)CCc4ccccc4)c3)nc2s1	-14	x	x	-1
COc1ccc(C(=O)C=Cc2ccc3c(c2)OCO3)cc1OC	19	x	x	0
SMILES	TRPML1 blocker	TRPV1 potentiator	TRPV1 ag	TRPML1 agonist
Cc1cccc(N2CCN(C(=O)NC3CCCCC3)CC2C)c1 (configuration not stated)	-3	-7	93*	0
CCCN1C(=O)/C(=C/c2ccc(N3CCOCC3)cc2)NC1=S	-1	-2	u	20
Cc1c(C(=O)N(Cc2ccc(N(C)C)cc2)Cc2ccco2)oc2cc(Br)ccc12	-2	x	x	0
COc1ccc(C(=O)Nc2ccc3ccccc3c2)cc1	37	-8	96*	1
CC(=O)c1ccc(NC(=O)c2ccc3snnc3c2)cc1	1	-10	u	0
O=C(Cc1cccs1)Nc1cccc(-c2nnc(-c3ccco3)o2)c1	20	89*	u	1
CCN(CC)c1ccc(/C=C/c2ccccn2)cc1	x	x	x	27
Cc1c(C(=O)N2CCC(c3nc4ccccc4s3)CC2)oc2cc(Br)ccc12	6	x	x	0
COc1nc(Nc2ccc(C(C)C)cc2)nc(OC)n1	2	3	2	2
CCN(CC)S(=O)(=O)c1ccc2nc(NC(=O)c3cncc(Br)c3)sc2c1	10	x	x	0
O=[N+]([O-])c1ccc2ncnc(Nc3ccc4c(c3)OCCO4)c2c1	44	-18	11	0
Cc1cc(N)c(NC2=CC(=O)CC(C)(C)C2)cc1C	4	u	2	60*
CCOc1c(Nc2ccc(C(C)C)cc2)c(=O)c1=O	25	-1	83*	-1
CC[N+](C)(C)c1ccc(/C=C/c2ccnc3ccccc23)cc1	x	x	x	0
Cc1cc(/C=C2\NC(=S)N(C)C2=O)ccc1N1CCCC1	-11	-1	89*	94*
CCOc1ccccc1CNC(=O)c1cccc(NC(=O)c2nsc3ccccc23)c1	16	x	x	1
N#Cc1cc(C(=O)c2cc(F)ccc2O)cn(-c2nccs2)c1=O	-14	-17	u	124*
COc1ccc(S(=O)(=O)N2CCN(C(=O)c3cc(-c4ccccc4OC)n[nH]3)CC2)cc1	2	17	82*	2
Cc1ccccc1NC(=O)c1ccc(-c2ccc(Cl)cc2Cl)o1	-51*	3	15	3
CCc1ccccc1NC(=O)Cn1c(=O)n(-c2ccc(C)c(C)c2)c(=O)c2oc3ccccc3c21	12	x	x	3
CCCCN(CCC#N)c1ccc(/C=C/c2ccnc3ccccc23)cc1	x	x	x	16
Cc1ccc(NC(=O)C2CCN(S(=O)(=O)c3ccc(Cl)c(C(F)(F)F)c3)CC2)nc1	-8	-21	24	69*
CC(C)NC(=S)NC(c1ccccc1)(c1ccccc1)c1ccccc1	-2	-4	u	70*
CC(C)c1nnc(N2C(=O)C(O)=C(C(=O)c3cccs3)C2c2ccccc2)s1 (configuration not stated)	9	-5	103*	u
CCCOc1ccc(NC(=O)CC2C(=O)N(c3ccc(Cl)cc3)C(=O)N2CCc2ccncc2)cc1 (configuration not stated)	16	x	x	0
SMILES	TRPML1 blocker	TRPV1 potentiator	TRPV1 ag	TRPML1 agonist
CC(C)(C)n1ncc2c(=O)n(Cc3c(F)ccc(Cl)c3Cl)cnc21	6	x	x	2
CCC(C)Sc1cccc(-c2nc3ccc(Cl)cn3c2NCc2ccccc2)c1 (configuration not stated)	70	27	87*	0
Cc1nc2c(n1C1CCCCC1)C(=O)c1ccccc1C2=O	-4	-6	-4	65*
N#C/C(=C/c1ccc(-c2ccc(S(N)(=O)=O)cc2)o1)c1nc2ccccc2s1	3	-2	22	64*
N#CC1=C(N)OC2=C(CC/C2=C\c2ccccc2Cl)C1c1ccccc1Cl (configuration not stated)	-10	17	0	2
O=C(C1=C(O)C(=O)N(c2nccs2)C1c1ccccc1)c1cc2ccccc2o1 (configuration not stated)	-2	4	u	92*
